# Screening data as filed in PubChem BioAssay.
# Most compounds without a hit are left out; they make up all but 6.3% or so of the library.
# ATXN2 expr inh: reduces ATXN2 reporter expression in HEK-293 cells; HEK-293 ATXN2-luciferase reporter, luminescence, 24 h; Potency, µM (titrated, usually from 57 µM), without a hit: at the highest dose activity change, negative = inhibition, actives largely listed as inhibitors; hit rate 0.72% among 360,000; AID 1745845; further: on the % scale 0 is the no-effect control and ±100 the full control effect; nearly all actives have a fitted effect of over 55% in size
#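 ATXN2-luciferase reporter cells (luciferase flanked by upstream and downstream ATXN2 gene portions) were treated 24 h at 37 °C with compounds at up to 57 uM. SteadyGlo luminescence gave expression; GF-AFC fluorescence gave viability.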
# HepG2 tox: HepG2 cytotoxicity, counter-screen for TGF-b inhibitors. HepG2 CAGA-GFP viability, ATP luminescence, 18 h. Potency, µM (highest dose often 46.1 µM), for inactives: at the highest dose activity change, negative = cytotoxicity, usual class: cytotoxic. hit rate 0.76% among 410,000
#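 CellTiter-Glo luminescence gave cytotoxicity after 18 hours at 37 degrees C. The cells were HepG2 CAGA-GFP in 1% FBS DMEM, stimulated with 500 pg/mL TGF-beta after compound addition. %Activity was normalised to no-cell wells (complete cell-killing) and DMSO (no toxicity), and curves were fitted and classified.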
# Gal4-VP16 FLuc: counter-screen for ROR gamma inhibitors: Gal4-VP16 reporter. hit rate 3.5% among 310,000. Drosophila S2 Gal4-VP16 UAS-luciferase, luminescence, 20 h. Potency, µM (highest dose often 53.6 µM), for inactives: at the top dose activity, negative = inhibition, actives largely listed as inhibitors. AID 2546;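 further: Gal4-VP16 expression switched on by copper sulfate through the metallothionein promoter; on the % scale 0 is the no-effect control and ±100 the full control effect; nearly all actives have a fitted effect of over 50% in size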
# TGFb inhibitor: blocks TGF-b signaling. Potency, µM (doses to about 46.1 µM), without a hit: at the top dose activity, negative = inhibition, most hits filed as inhibitors. AID 588855. hit rate 1.2% among 410,000. HepG2 CAGA-GFP TGF-b/SMAD3 reporter, GFP fluorescence, 18 h; TGF-beta stimulated, 500 pg/mL final; further: on the % scale 0 is the no-effect control and ±100 the full control effect; nearly all actives have a fitted effect of over 65% in size
#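 TGF-beta reporter screen: HEPG2 CAGA-GFP, 1% FBS, 500 pg/mL TGF-beta final, 18 h; per-cell GFP summed per well; curves fitted and categorized by class.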
# RORgamma inh: inhibitors of mouse ROR gamma transcriptional activity; Potency, µM (highest dose often 53.6 µM), inactives show at the top dose activity change, negative = inhibition, most hits filed as inhibitors; hit rate 5.4% among 310,000; Drosophila S2 Gal4-RORgamma UAS-luciferase reporter, 20 h; P51450; further: on the % scale 0 is the no-effect control and ±100 the full control effect; nearly all actives have a fitted effect of over 60% in size
# Target sequence (P51450 whole entry, looked up, the tested form may be a part): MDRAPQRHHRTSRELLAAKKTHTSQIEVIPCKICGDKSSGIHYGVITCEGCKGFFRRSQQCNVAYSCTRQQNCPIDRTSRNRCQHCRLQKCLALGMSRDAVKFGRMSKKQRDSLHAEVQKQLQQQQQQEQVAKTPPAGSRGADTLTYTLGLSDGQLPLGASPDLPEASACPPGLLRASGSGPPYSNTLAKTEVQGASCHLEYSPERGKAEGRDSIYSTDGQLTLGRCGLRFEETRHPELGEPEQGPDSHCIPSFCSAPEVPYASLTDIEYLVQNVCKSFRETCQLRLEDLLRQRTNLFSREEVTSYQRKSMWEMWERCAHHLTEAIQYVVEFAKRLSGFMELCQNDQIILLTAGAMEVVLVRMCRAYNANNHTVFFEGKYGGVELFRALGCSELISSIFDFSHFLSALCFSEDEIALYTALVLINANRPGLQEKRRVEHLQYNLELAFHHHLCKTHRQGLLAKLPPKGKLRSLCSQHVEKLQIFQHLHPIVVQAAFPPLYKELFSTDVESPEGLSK
#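 A Gal4/UAS one-hybrid system in insect cells: metallothionein-promoter Gal4–ROR gamma fusion plus Photinus luciferase reporter. Copper sulfate 700 uM final, 20 hr ambient incubation, luminescent detection after 10 min with reagent.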
# ATXN viability: cell viability loss in ATXN counter-screen; S2 cells (HEK-293 line with an ATXN2-luciferase reporter) viability, CellTiter-Fluor protease fluorescence, 24 h; Potency, µM (doses to about 56.7 µM), most hits filed as cytotoxic; hit rate 0.49% among 400,000; AID 651635; further: nearly all actives have a fitted effect of over 40% in size
# Active calls of the source: *; i = inactive; ? = inconclusive; nt = no result given; ! = not active in a repeat; [ ] = another dose, or the depositor's remark. The call rests on the fitted dose curve; in most records, active means well fitted curve in the direction sought with a large enough effect; inconclusive means small, poorly fitted or top-dose-only effect, or another doubt; inactive means no such curve, though single readings can be large; an effect the other way counts as inactive or inconclusive. Potency means the concentration at half of the fitted maximal effect.
SMILES,ATXN2 expr inh,HepG2 tox,Gal4-VP16 FLuc,TGFb inhibitor,RORgamma inh,ATXN viability
COc1cccc2c1C(=O)c1c(O)c3c(c(O)c1C2=O)CC(O)(C(C)=NO)CC3OC1CC(N)C(O)C(C)O1 (stereo not drawn),1.6µM*,3%,nt,6.3µM*,nt,?
O=C(c1ccc(Cl)cc1)C1CCCN(Cc2ccc3ncccc3c2)C1 (stereo not drawn),?,-22%,7.1µM*,?,?,i
O=C(c1ccc(Cl)cc1)C1CCCN(Cc2cccc3cnccc23)C1 (stereo not drawn),nt,-50%,35µM*,?,?,?
COc1cc2c(cc1OC)[C@@H]1C(=O)c3ccc(OC)c(CC=C(C)C)c3OC1CO2 (stereo partly drawn),nt,nt,1.4µM*,nt,7.9µM*,nt
CC(C)c1cc2c(c(O)c1O)[C@]1(C(=O)O)CCCC(C)(C)C1CC2 (stereo partly drawn),nt,nt,-27%,nt,-7%,nt
CC(=Cc1csc(C)n1)[C@@H]1C[C@H]2O[C@@H]2CCC[C@H](C)[C@@H](O)[C@@H](C)C(=O)C(C)(C)[C@@H](O)CC(=O)O1,-22%,nt,nt,nt,nt,nt
CC(C)c1ccc(-n2c(O)c(/C=N/NC(=O)c3ccccc3O)c(=O)[nH]c2=S)cc1,-1%,-12%,4.5µM*,-23%,0.32µM*,i
O=C1/C(=C/c2ccccc2)C[C@@]2(O)[C@H]3Cc4ccc(O)c5c4[C@@]2(CCN3CC2CC2)C1O5 (stereo partly drawn),3.5µM*,10µM*,nt,5.6µM*,nt,7.1µM*
O=[N+]([O-])c1ccc(N2CCOCC2)c2cccnc12,nt,-1%,12%,-14%,-34%,nt
COc1cccc(C(c2nnnn2Cc2ccccc2)N2CCC(n3c(=O)[nH]c4ccccc43)CC2)c1OC (stereo not drawn),?,-51%,nt,?,nt,?
COC1C=CC23c4cc5c(cc4CN(CC2O)C3C1)OCO5 (stereo not drawn),nt,nt,1.3µM*,nt,3.2µM*,nt
CCOc1ccc(N2C(=O)/C(=C\c3cccs3)C(=O)NC2=S)cc1,32µM*,-33%,1%,?,-31%,35µM*
Sc1ccccc1Cl,-4%,nt,nt,nt,nt,i
C=C(C)CN1CC[C@@]23c4c5ccc(O)c4O[C@H]2c2[nH]c4ccccc4c2C[C@]3(O)[C@@H]1C5,nt,nt,28µM*,nt,-39%,nt
COc1cccc(C(c2nnnn2C2CCCC2)N2CCC3(CC2)C(=O)NCN3c2ccccc2)c1OC (stereo not drawn),?,9%,nt,?,nt,nt
CC(=O)O[C@@H]1[C@@H](O)C2OC3C=C(C)C(=O)[C@@H](O)[C@]3(CO)C1(C)C21CO1 (stereo partly drawn),nt,nt,0.11µM*,nt,0.63µM*,nt
CCOC(=O)C(SP(=S)(OC)OC)c1ccccc1 (stereo not drawn),nt,nt,?,nt,13µM*,nt
CCOC(=O)[C@]12Cc3cc(Cl)ccc3[C@H]1N(C)C(=O)c1ccccc12,2%,nt,nt,nt,nt,i
COc1ccc(C(=O)Nc2ccc(-c3cc(C(F)(F)F)nn3-c3ccccc3)cc2)cc1OC,?,-20%,nt,9%,nt,i
c1ccc(CCCN2CCN(CCOC(c3ccccc3)c3ccccc3)CC2)cc1,27µM*!,11µM*,?,?,32µM*,?
COc1ccccc1N=c1scc(-c2ccc(S(=O)(=O)N3CCCC3)cc2)n1C,nt,-23%,nt,?,nt,nt
COC(=O)C(O)C(O)(CCC(C)C)C(=O)OC1C(OC)=CC23CCCN2CCc2cc4c(cc2C13)OCO4 (stereo not drawn),nt,nt,?,nt,0.13µM*,nt
CSCCC(c1nnnn1-c1ccc2c(c1)OCCO2)N1CCC(n2c(=O)[nH]c3ccccc32)CC1 (stereo not drawn),?,-11%,nt,?,nt,?
C=CCc1c(C)[nH]c(=S)c(C#N)c1C,2%,-3%,?,3%,6.3µM*,i
O=C(N/N=C/c1c(O)n(C2CCCCC2)c(=S)[nH]c1=O)c1ccccc1O,nt,-23%,3.2µM*,?,4µM*,i
SMILES,ATXN2 expr inh,HepG2 tox,Gal4-VP16 FLuc,TGFb inhibitor,RORgamma inh,ATXN viability
O=C(Nc1ccc(OC(F)(F)F)cc1)Oc1ccccc1N1CCCCC1,nt,-102%,3%,13µM*,-1%,?
O=c1[nH]sc2cc(F)ccc12,-31%,1%,2.8µM*,?,2.2µM*,i
CCCCC(=O)N/N=C/c1c(O)n(C2CC2)c(=S)[nH]c1=O,1%,13%,17%,0%,-30%,i
COC(=O)C1=C(c2ccc(-c3ccccc3)c(F)c2)C[C@@H]2CC[C@H]1N2C(=O)NCCO,-22%,-26%,nt,-12%,nt,i
CC/C(=N\NC(=O)c1ccccc1O)c1c(O)n(C2CCCCC2)c(=O)[nH]c1=O,25%,4%,8.9µM*,-3%,2.5µM*,i
CCOc1ccccc1NC(=O)NCc1ccc2c(c1)CCN2C(=O)c1ccccc1,nt,-17%,nt,?,nt,nt
CCCN1[C@H](C(=O)OC)C[C@@H]2CC[C@@H](O)C[C@@H]21,nt,nt,1%,nt,-21%,nt
CCOc1cccc(CC(=O)NCc2ccc3c(c2)CCN3C(=O)c2cccc(C)c2)c1OCC,?,-12%,nt,?,nt,28µM*
C/C=C(\C)C(=O)N[C@@H](c1ccccc1)[C@@H](O)C(=O)O[C@H]1C[C@@]2(O)[C@@H](OC(=O)c3ccccc3)C3[C@](C)(C(=O)[C@H](OC(C)=O)C(=C1C)C2(C)C)[C@H](O)C[C@H]1OC[C@@]31OC(C)=O (stereo partly drawn),-27%,-2%,35µM*,?,?,?
CCC(C(=O)Nc1ccccc1C(=O)OC)n1nc(C)c2c(C)n(-c3ccc(C)cc3)nc2c1=O (stereo not drawn),nt,-15%,nt,11µM*,nt,nt
O=C(CF)N(O)c1ccc(C=Cc2ccccc2)cc1,?,-40%,nt,7.1µM*,nt,?
COC(=O)[C@@H]1[C@@H](C(=O)OC)C2(c3ccccc3-c3ccccc32)N(c2ccc(Cl)cc2)N1C#N,7.1µM*,11µM*,4.5µM*,?,?,7.1µM*
O=C1NC(=O)C(=Cc2ccc(SC3CCCCC3)o2)C(=O)N1,18µM*,-59%,-7%,?,-33%,nt
c1cc2c(cc1[C@H]1OC[C@H]3[C@H]1CO[C@H]3c1ccc3c(c1)OCO3)OCO2,4%,nt,nt,nt,nt,nt
CCC(C)C(=O)N[C@@H](c1ccccc1)[C@@H](O)C(=O)O[C@H]1C[C@@]2(O)[C@@H](OC(=O)c3ccccc3)C3[C@](C)(C(=O)[C@H](OC(C)=O)C(=C1C)C2(C)C)[C@@H](O)C[C@H]1OC[C@@]31OC(C)=O (stereo partly drawn),-24%,-11%,-19%,-23%,?,?
